PPARg SRC-1 ag: PPARgamma agonists recruiting SRC-1 coactivator, primary screen, biochemical | Peroxisome proliferator-activated receptor gamma (Homo sapiens), P37231 | PPARgamma-SRC-1 coactivator recruitment biochemical assay | activation, % at 8 µM | actives 0.41% (n = 200,000); in the data active = activation above about 19%
Target sequence (P37231 whole entry, looked up): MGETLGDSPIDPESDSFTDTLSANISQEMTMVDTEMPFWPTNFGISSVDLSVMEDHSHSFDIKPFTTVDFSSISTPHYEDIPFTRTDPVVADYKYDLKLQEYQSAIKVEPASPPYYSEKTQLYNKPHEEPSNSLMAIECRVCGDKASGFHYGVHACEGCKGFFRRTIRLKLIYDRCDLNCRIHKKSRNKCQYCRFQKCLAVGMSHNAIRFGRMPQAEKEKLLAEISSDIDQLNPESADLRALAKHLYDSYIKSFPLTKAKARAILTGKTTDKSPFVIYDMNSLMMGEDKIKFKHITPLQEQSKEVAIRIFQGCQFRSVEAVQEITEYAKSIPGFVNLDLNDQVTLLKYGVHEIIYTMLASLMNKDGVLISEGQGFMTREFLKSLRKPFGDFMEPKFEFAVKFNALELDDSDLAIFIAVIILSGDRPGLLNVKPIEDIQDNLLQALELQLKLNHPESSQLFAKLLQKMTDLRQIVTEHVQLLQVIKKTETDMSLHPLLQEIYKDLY
PPARg SRC2 recr: agonists of PPARg-SRC-2 recruitment, primary screen, biochemical, HTS. Peroxisome proliferator-activated receptor gamma (Homo sapiens), P37231. PPARgamma LBD-SRC-2 recruitment. activation, % at 8 µM. actives 0.34% (n = 200,000). AID 1032, 2008; in the data active = activation above about 22%
PPARg SRC-3 ag: PPARgamma agonists recruiting SRC-3 coactivator, primary screen, biochemical; Peroxisome proliferator-activated receptor gamma (Homo sapiens), P37231; biochemical PPARgamma/SRC-3 coactivator recruitment assay; activation, % at 8 µM; actives 0.26% (n = 200,000); in the data active = activation above about 23%
TR-FRET SRC-2 ct: TR-FRET signal artefacts, primary screen, artefact control for PPARgamma SRC-2 agonist project, biochemical; TR-FRET ratio at 8 µM; actives 0.4% (n = 200,000); TR-FRET artefact counter-screen; active compounds read high
SRC1 TRFRET art: TR-FRET detection interference compounds, primary screen, artefact control for PPARgamma SRC-1 recruitment agonists, biochemical, TR-FRET emission ratio. TR-FRET detection artefact counter-screen; active compounds read high. TR-FRET ratio at 8 µM. actives 0.34% (n = 99,000). AID 1051, 2008; in the data active = TR-FRET ratio above about 2300
SRC3 TRFRET art: TR-FRET detection interference compounds, artefact control for PPARgamma SRC-3 recruitment agonists, biochemical, TR-FRET ratio. TR-FRET artefact counter-screen, PPARgamma/SRC-3 format; active compounds read high. TR-FRET ratio at 8 µM. actives 0.39% (n = 99,000)
Numbers stand for hits; 0 = inactive; - = no result shown. Only some compounds are listed: those with a hit (about 0.9% of all), similar ones and a draw of the others. Rule as the data show it, unless noted: active = TR-FRET ratio above about 2000; inactive = the rest.

SMILES | PPARg SRC-1 ag | PPARg SRC2 recr | PPARg SRC-3 ag | TR-FRET SRC-2 ct | SRC1 TRFRET art | SRC3 TRFRET art
COc1ccc(/C=C/C(=O)OCC(=O)c2c(N)n(C)c(=O)n(C)c2=O)cc1 | 0 | 0 | 0 | 0 | 0 | 0
O=C(c1ccc(OCC2CCCO2)cc1)N1CCc2ccccc2C1 (stereo not drawn) | 0 | 0 | 0 | 0 | 0 | 0
O=C(COc1ccccc1-c1ccccc1)NCc1ccco1 | 54 | 0 | 0 | 0 | 4796 | 0
COc1ccccc1CNC(=O)CSc1nc(N)c(C#N)c(-c2cccs2)c1C#N | 0 | 0 | 30 | 0 | - | -
Cc1ccc(/C=N/NC(=O)c2ccoc2C)s1 | 0 | 0 | 0 | 0 | 0 | 0
CN(C)C=Nc1c(C(=O)c2ccccc2)sc2nccc(N(C)C)c12 | 0 | 0 | 0 | 0 | 0 | 0
O=C(Nc1nc2c(cc3c4c(cccc42)CC3)s1)c1ccccc1Cl | 0 | 0 | 0 | 1981 | 0 | 2115
COC(=O)CC(c1ccc(F)cc1)n1c(C)ccc1C (stereo not drawn) | 0 | 0 | 0 | 0 | 0 | 0
CCOC(=O)c1sc(=NC(=O)c2ccc(OC(C)C)cc2)n(C)c1C | 43 | 0 | 0 | 0 | 0 | 0
CCOc1ccccc1-n1c(C)nc2cc(C(=O)O)ccc21 | 0 | 0 | 0 | 0 | 2322 | 0
COc1ccc(C2CC(c3ccccc3)=NN2C(=O)COC(=O)c2cccc(S(=O)(=O)N3CCOCC3)c2)cc1 (stereo not drawn) | 0 | 0 | 0 | 2061 | 2459 | 2328
COc1ccccc1OCCNC(=O)c1ccc(S(=O)(=O)N(C)C)cc1 | 0 | 0 | 0 | 0 | - | -
O=C(NCc1cccc(F)c1)c1ccc(N2C(=O)Cn3c(cc4sccc43)C2=O)cc1 | 0 | 0 | 0 | 0 | 0 | 2155
Cc1cccc(NC(=S)Nc2ccc(N3CCOCC3)cc2)c1C | 0 | 0 | 0 | 1974 | 0 | 0
COc1ccc(OC)c2c1sc(=NC(=O)C(C)(C)C)n2C | 0 | 121 | 32 | 4080 | - | -
Cc1cc2cc(CNC(=S)Nc3ccc(OC(F)F)cc3)ccc2n1C | 0 | 0 | 0 | 2063 | 0 | 2435
O=C(NCCCCNC(=O)c1ccc(Cl)s1)c1ccc(Cl)s1 | 0 | 0 | 0 | 0 | - | -
O=C(CSc1nc2cccnc2n1Cc1ccccc1)NCc1ccco1 | 34 | 0 | 0 | 0 | - | -
Cc1ccc(CC(=O)Nc2ccncc2)cc1 | 0 | 0 | 0 | 0 | 0 | 0
CN1CCN(C(=O)CN(Cc2ccc(Cl)cc2)S(C)(=O)=O)CC1 | 0 | 0 | 0 | 0 | - | -
c1ccc(-c2noc(CN3CCOCC3)n2)cc1 | 0 | 0 | 0 | 0 | 0 | 0
CC(C)(O)C#Cc1ccc(C(=O)N2CCN(c3ccccc3)CC2)cc1 | 0 | 0 | 0 | 0 | 0 | 0
CCOc1ccc2[nH]c(=O)c(C(c3nnnn3C3CCCCC3)N3CCN(C)CC3)cc2c1 (stereo not drawn) | 23 | 0 | 0 | 0 | 0 | 0
COc1cc2ccccc2cc1C(=O)N1CCN(C)CC1 | 0 | 0 | 0 | 0 | - | -
CSc1ccc(/C=C/C(=O)c2ccc(NC(=O)C(C)C)cc2)cc1 | 0 | 0 | 0 | 0 | - | -
SMILES | PPARg SRC-1 ag | PPARg SRC2 recr | PPARg SRC-3 ag | TR-FRET SRC-2 ct | SRC1 TRFRET art | SRC3 TRFRET art
Cc1c(C(=O)Nc2ccc(-n3cnnn3)cc2)oc2ccccc12 | 0 | 0 | 0 | 1999 | - | -
N#Cc1c(-c2ccccc2Cl)cc(-c2ccccc2)[nH]c1=S | 0 | 0 | 0 | 0 | 0 | 0
Cc1ccc2sc3ccc(NC(=O)c4ccccc4Cl)cc3c(=O)c2c1 | 0 | 0 | 0 | 2846 | - | -
COc1ccc(-c2nc(N3CCCCCC3)sc2C(=O)c2ccccc2)cc1 | 0 | 0 | 0 | 2098 | - | -
Nc1ccc2c(c1)Cc1cc([N+](=O)[O-])ccc1-2 | 0 | 0 | 0 | 2054 | 0 | 0
CC(C)C(=O)N1C2CCC1CC(O)(c1ccc(F)cc1)C2 (stereo not drawn) | 0 | 0 | 48 | 0 | - | -
CC(OC(=O)c1cc2sccc2n1C)C(=O)NCc1cccs1 (stereo not drawn) | 24 | 0 | 0 | 0 | - | -
Nc1ccc(Br)cc1-c1nc2ccccc2[nH]c1=O | 0 | 0 | 0 | 0 | 0 | 0
CCOC(=O)c1c(NC(=O)CSc2nc(C)cc(C)c2C#N)sc(C(C)=O)c1C | 0 | 62 | 0 | 3647 | - | -
N#CC1=C(N)OC2=C(CC/C2=C\c2ccc(F)cc2)C1c1ccc(F)cc1 (stereo not drawn) | 0 | 0 | 0 | 0 | 0 | 0
COc1ccc(N(CC(=O)NCc2ccc(Cl)cc2)S(=O)(=O)c2ccccc2[N+](=O)[O-])c(OC)c1 | 0 | 0 | 0 | 0 | 0 | 0
Cc1nc2cc(C(=O)O)ccc2n1-c1ccc(F)cc1F | 0 | 0 | 0 | 0 | - | -
CCCCC#Cc1ccccc1CC(=O)Nc1ccccc1 | 0 | 0 | 0 | 0 | 0 | 0
c1csc(Cc2nn3c(-c4n[nH]c5c4CCC5)nnc3s2)c1 | 20 | 0 | 0 | 0 | - | -
COc1ccc(NS(=O)(=O)c2c(C)n(C)c(=O)n(C)c2=O)cc1OC | 0 | 24 | 0 | 0 | - | -
Cc1nn(-c2ccc(Cl)cc2)c2sc(C(=O)c3c(N)n(C)c(=O)n(C)c3=O)cc12 | 25 | 0 | 0 | 0 | - | -
O=C(O)C1C(C(=O)Nc2ccc(Cl)cc2)C2C=CC1C21CC1 (stereo not drawn) | 0 | 0 | 0 | 0 | - | -
O=C(N/N=C/c1cccs1)c1ccc(NC(=O)c2ccccc2Cl)cc1 | 0 | 0 | 0 | 0 | 0 | 0
Cc1cnc(NC(=O)c2ccc(OCC3CCCO3)cc2)s1 (stereo not drawn) | 0 | 0 | 0 | 0 | 0 | 0
COc1ccc(-c2csc(N(CCCN(C)C)C(=O)c3cccs3)n2)cc1 | 0 | 0 | 0 | 0 | 0 | 0
O=C(CSc1ccc(-c2ccccc2)nn1)c1cccs1 | 0 | 0 | 0 | 0 | 0 | 0
Cc1ccc(-n2nnnc2C(Cl)c2nnnn2-c2ccc(C)cc2)cc1 | 0 | 0 | 0 | 0 | 0 | 0
N#CC1=C(N)OC2=C(CCC/C2=C/c2ccoc2)C1c1ccoc1 (stereo not drawn) | 0 | 0 | 31 | 0 | - | -
Cc1nc(SCC(=O)c2ccc(Cl)s2)c2oc3ccccc3c2n1 | 19 | 0 | 0 | 0 | - | -
Cc1occc1C(=O)N/N=C/c1ccc(Br)s1 | 22 | 0 | 0 | 0 | 0 | 0
CCOC(=O)CSC1=N/C(=C\c2cc(OC)c(OC)c(OC)c2)C(=O)N1C | 0 | 0 | 0 | 0 | 0 | 0
CCc1cccc(NC(=O)C2CCCN(S(=O)(=O)c3c(C)[nH]c(=O)[nH]c3=O)C2)c1 (stereo not drawn) | 0 | 0 | 0 | 0 | - | -
Cc1noc(C)c1S(=O)(=O)N(CC(=O)N1CCc2ccccc21)c1ccc(C(C)C)cc1 | 0 | 0 | 0 | 0 | - | -
